Some of the results follow. Values without a mark were called inactive. Calls of active or inactive are those of the source. No stated cut-off is given here; in the data, active means IC50 below about 80 µM; inactive means the rest. Some results are limits rather than exact numbers.

Data on 18 molecules can be found in PubChem BioAssay AID651564 (Sanford-Burnham Center for Chemical Genomics, 2012).

This experiment is described as follows: fluorescent counter-screen in isolated mitochondria, dose response, counter-screen for MPTP inhibitor project, biochemical, fluorescence, uHTS hits (AID 651564). As to conditions: isolated mitochondria counterscreen, fluorescence read-out. A general note: Counterscreens check selectivity or assay interference.

For `CCCC[C@@H]1CN=C(N)N1CCc1cc(C(F)(F)F)cc(C(F)(F)F)c1`, the half-maximal inhibitory concentration (IC50) is 28.5 µM (active).

On to `CCCc1[nH]nc2c1C(c1c(C)nn(-c3ccccc3)c1Cl)C(C#N)=C(N)O2` (stereo not drawn), for which the IC50 was above 80 µM.

For the molecule `COc1ccc2sc(N(CCCN(C)C)C(=O)c3ccc(S(=O)(=O)N(C)C4CCCCC4)cc3)nc2c1`, the IC50 is 66.5 µM (active).

`CN(C)Cc1ccccc1C1(O)c2ccccc2CSc2ccccc21` (stereo not drawn): the IC50 is above 80 µM.

Turning to `O=C(Nc1cccc(C(F)(F)F)c1)c1ccc(N2CCNCC2)c([N+](=O)[O-])c1`, the IC50 is above 80 µM.

Turning to `CCCCOc1ccc(CSC(=N)N)cc1[N+](=O)[O-]`, the IC50 is above 80 µM.

In the case of `CC1(C)CC(=O)c2sc(N)nc2C1`, the IC50 was above 80 µM.

`Cc1nn(Cc2ccccc2)c2c1C(c1ccccc1)C(C#N)=C(N)O2` (stereo not drawn): the IC50 was 69.8 µM (active).

Turning to `CCCCOC(=O)CNc1nnc(SCC(=O)OCC)[nH]c1=O`, the IC50 was above 80 µM.

Regarding `O=C(c1ccc(Cl)cc1)c1ccc(OCC(O)CN2CCCCC2)cc1` (stereo not drawn), the IC50 is 34.8 µM (active).

For the molecule `CCCCc1nc(NCCN)c(C#N)c2c1CSC(C)(C)C2`, the IC50 was above 80 µM.

In the case of `COCCn1c(CN2CCC(Cc3ccccc3)CC2)nc2c1c(=O)n(C)c(=O)n2C`, the IC50 is 5.73 µM (active).

For the molecule `Fc1ccc(N2N=C(c3cccs3)CC2c2ccco2)c(F)c1` (stereo not drawn), the IC50 is above 80 µM.

On to `NC[C@H](Cc1ccccc1)NCCc1cc(C(F)(F)F)cc(C(F)(F)F)c1`, for which the 50% inhibitory concentration (IC50) was 52.7 µM (active).

In the case of `CCCCCCCCCCCCN1C(=O)CSC1c1cccnc1` (stereo not drawn), the IC50 is 12 µM (active).

Regarding `CCCC(C(=O)OCCN(CC)CC)(c1ccccc1)c1ccccc1`, the half-inhibitory concentration (IC50) was 77.1 µM (active).

For the molecule `C[C@@H](CN1CCC[C@H]1CN1C(N)=NC[C@@H]1Cc1ccccc1)N1C[C@@H](Cc2ccccc2)N(CCCC2CCCC2)C1=N`, the half-inhibitory concentration (IC50) is 16.3 µM (active).

As to `CN1CCC[C@@H]1CCO[C@](C)(c1ccccc1)c1ccc(Cl)cc1`, the IC50 is above 80 µM.

As usually defined, the IC50 is the point on the concentration scale where inhibition reaches its midpoint.
